The nature of test [1]: qHTS assay to test for compound auto fluorescence at 535 nm (green) in HEK293 cells (AID 720680).
The nature of test [2]: qHTS assay to test for compound auto fluorescence at 460 nm (blue) in HEK293 cell free culture (AID 720681). The gist of the method: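 Test compounds were pinned into cell-free culture medium (DMEM with 10% FBS) and fluorescence was read directly at Ex/Em 405/460 nm. Signals were expressed as fluorescence equivalents of triamterene, with DMSO vehicle as control.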
The nature of test [3]: qHTS assay to test for compound auto fluorescence at 535 nm (green) in HEK293 cell free culture (AID 720682). The gist of the method: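 No cells present: wells hold DMEM supplemented with 10% FBS, into which compound or vehicle is pinned. Green emission is then recorded (485 nm excitation, 535 nm emission) and scaled to fluorescein.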
Test [4] in a line: qHTS assay to test for compound auto fluorescence at 590 nm (red) in HEK293 cell free culture (AID 720683). The method, boiled down:
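Tox21 10K library compounds were pinned into cell-free DMEM with 10% FBS and fluorescence was read at excitation 540 nm. Activity is expressed as Rose Bengal sodium equivalency.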

Test [5] can be described thus: qHTS assay to test for compound auto fluorescence at 590 nm (red) in HepG2 cell free culture (AID 720684). The method, boiled down:
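Red fluorescence (540 nm excitation, 590 nm emission) was measured after compound transfer into cell-free MEM supplemented with 10% FBS. Values are equivalencies against Rose Bengal sodium.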

Test [6] can be described thus: qHTS assay to test for compound auto fluorescence at 460 nm (blue) in HepG2 cell free culture (AID 720685). The gist of the method: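 Compound (23 nL) or DMSO pinned into cell-free MEM with 10% FBS; blue fluorescence read at 405/460 nm excitation/emission, expressed as auto-fluorescence equivalency to triamterene.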
The nature of test [7]: qHTS assay to test for compound auto fluorescence at 535 nm (green) in HepG2 cell free culture (AID 720686).
The nature of test [8]: qHTS assay to test for compound auto fluorescence at 460 nm (blue) in HepG2 cells (AID 720687). The gist of the method:
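Cells (2,000/well in MEM with 10% FBS) attached overnight at 37 C, then were exposed to compound or DMSO for 1 hr at 37 C, 5% CO2. Fluorescence read at Ex/Em 405/460 nm, expressed as triamterene-equivalent signal.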

Test [9] is described as follows: qHTS assay for identifying genotoxic compounds that show differential cytotoxicity against isogenic chicken DT40 cell lines with known DNA damage response pathways - Rev3 mutant cell line (AID 743014). Also: nearly all actives have a fitted effect of over 55% in size. Also: potency is read from the fitted curve at half-maximal effect.
The nature of test [10]: qHTS assay to identify small molecule antagonists of the androgen receptor (AR) signaling pathway using the MDA cell line - cell viability counter screen (AID 743041; also: nearly all actives have a fitted effect of over 45% in size). The gist of the method: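 MDA-kb2 AR-luc human breast carcinoma cells (MMTV-luciferase, AR/GR responsive) were treated with compounds plus R1881 agonist for 16 h at 37 °C. Viability was read as CellTiter-Fluor fluorescence in the same wells as the reporter assay.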

The nature of test [11]: qHTS assay to identify small molecule antagonists of the thyroid receptor (TR) signaling pathway - cell viability counter screen (AID 743064). Also: nearly all actives have a fitted effect of over 50% in size. The method, boiled down: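 Rat GH3 pituitary tumor cells stably expressing two TR response elements driving luciferase were plated, rested 4 h, then dosed with library compounds and T3 (1 nM final). After 23.5 h at 37 °C, CellTiter-Fluor was added for 30 min and fluorescence recorded.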

Test [12] is described as follows: qHTS assay to identify small molecule antagonists of the glucocorticoid receptor (GR) signaling pathway - cell viability counter screen (AID 720693). Also: nearly all actives have a fitted effect of over 55% in size.
A short description of test [13]: qHTS assay for identifying genotoxic compounds that show differential cytotoxicity against isogenic chicken DT40 cell lines with known DNA damage response pathways - wild type cell line (AID 743012). Also: nearly all actives have a fitted effect of over 60% in size. Also: potency is read from the fitted curve at half-maximal effect. The method, boiled down: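 Using parental DT40 (300 cells/well), compounds delivered in DMSO incubate 40 h at 37 C/5% CO2. CellTiter-Glo reagent then stands 30 min at room temperature, and luminescence gives cell viability.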

Test [14] can be described thus: qHTS assay for identifying genotoxic compounds that show differential cytotoxicity against isogenic chicken DT40 cell lines with known DNA damage response pathways - Rad54/Ku70 mutant cell line (AID 743015). Also: nearly all actives have a fitted effect of over 60% in size.
The nature of test [15]: qHTS assay to identify small molecule antagonists of the androgen receptor (AR) signaling pathway - cell viability counter screen (AID 743033; also: nearly all actives have a fitted effect of over 45% in size).
Test [16] addresses Glucocorticoid receptor (Homo sapiens) (UniProt P04150). The test can be described thus: qHTS assay to identify small molecule agonists of the glucocorticoid receptor (GR) signaling pathway (AID 720691; active = well fitted activation curve with a large enough effect in the signal ratio in the repeat runs, not every such curve was filed as active; the % refers to the signal ratio). The gist of the method:
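Reporter read-out: fluorescence intensity following 2 h room-temperature LiveBLAzer B/G FRET substrate loading. Prior step: GR-bla HeLa cells held 4 h, then treated 18 h at 37 C.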

For test [17] the target is unchanged. In words: qHTS assay to identify small molecule antagonists of the glucocorticoid receptor (GR) signaling pathway (AID 720692; active = well fitted inhibition curve with a large enough effect in the signal ratio in the repeat runs, not every such curve was filed as active; the % refers to the signal ratio). The method, boiled down: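 Dexamethasone (5 nM final) stimulated a stably integrated GRE-beta-lactamase reporter in HeLa cells during 18 h co-incubation with compounds; signal was quantified as fluorescence intensity of B/G FRET substrate after 2 h.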

The results in this text go back to PubChem BioAssay (Tox21).

Records with an inconclusive call do not appear. Active and inactive are the calls of the source. Unless noted, calls follow the shape of the dose curve; as a rule, active = well fitted curve in the direction sought with a large enough effect in the repeat runs; inconclusive = weak or mixed curves; inactive = no such curve, though single readings can be large; an effect the other way counts as inactive or inconclusive.

Glucocorticoid receptor (Homo sapiens), sequence (P04150 whole entry, looked up): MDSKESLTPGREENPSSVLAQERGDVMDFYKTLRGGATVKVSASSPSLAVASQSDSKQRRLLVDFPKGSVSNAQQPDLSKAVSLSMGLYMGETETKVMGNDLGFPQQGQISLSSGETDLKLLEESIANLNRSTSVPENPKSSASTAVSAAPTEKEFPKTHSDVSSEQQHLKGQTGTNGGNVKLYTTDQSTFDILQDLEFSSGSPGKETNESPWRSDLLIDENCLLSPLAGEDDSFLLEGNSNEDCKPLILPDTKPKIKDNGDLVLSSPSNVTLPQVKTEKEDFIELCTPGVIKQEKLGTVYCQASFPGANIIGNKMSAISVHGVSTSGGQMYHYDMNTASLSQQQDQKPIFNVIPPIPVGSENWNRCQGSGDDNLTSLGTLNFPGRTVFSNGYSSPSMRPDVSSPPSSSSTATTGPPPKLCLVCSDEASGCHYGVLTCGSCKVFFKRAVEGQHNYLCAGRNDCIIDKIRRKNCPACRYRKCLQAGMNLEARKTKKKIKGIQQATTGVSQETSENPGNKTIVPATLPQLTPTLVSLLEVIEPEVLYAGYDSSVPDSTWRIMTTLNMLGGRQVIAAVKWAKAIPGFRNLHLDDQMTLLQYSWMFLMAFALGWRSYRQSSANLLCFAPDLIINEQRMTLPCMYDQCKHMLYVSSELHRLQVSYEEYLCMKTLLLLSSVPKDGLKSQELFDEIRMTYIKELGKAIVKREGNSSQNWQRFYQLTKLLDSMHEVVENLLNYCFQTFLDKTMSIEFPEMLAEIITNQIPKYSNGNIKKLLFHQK

`COC(=O)C(C)Oc1ccc(Oc2ncc(C(F)(F)F)cc2Cl)cc1` (stereo unspecified): the Potency result in test [1], in test [2], in [3], in test [4], in test [5] and in test [6] was “inactive” throughout. Besides, the Potency entry in test [7], in test [8], in [10] and in [11] was “inactive” each time. The Potency in test [9] was 54.5 µM (active).
As to `ClC/C=C/CCl`, the Potency result in test [1], in test [2], in test [3], in test [4], in test [5] and in test [6] was “inactive” throughout. Besides, the Potency entry in test [7], in test [8], in test [12], in [13], in [9] and in test [14] was “inactive” in each case. Also, the Potency entry in [15], in test [10] and in test [11] was “inactive” throughout.
As for `CCCCCC1C(=O)CCC1CC(=O)OC` (stereo unspecified), the Potency result in [1], in test [2], in test [3], in test [4], in test [5] and in test [6] was “inactive” in each case. Further, the Potency result in test [7], in [8], in [12], in test [13], in [9] and in test [14] was “inactive” throughout. Besides, the Potency result in test [15] and in test [10] was “inactive” throughout.
For `Nc1cc([N+](=O)[O-])ccc1C(=O)O`, the Potency entry in [1], in [2], in test [3], in [4], in [5] and in test [6] was “inactive” throughout. The Potency result in test [7], in test [8], in test [12], in test [13], in [9] and in test [14] was “inactive” each time. Also, the Potency result in test [10] and in [11] was “inactive” throughout.
Turning to `C/C=C/C(=O)N(CC)c1ccccc1C`, the Potency entry in test [1], in test [2], in test [3], in test [5], in test [6] and in test [7] was “inactive” in each case. For the same molecule, the Potency result in [8], in test [16], in test [17], in [12], in test [15] and in [10] was “inactive” in each case. The Potency in [13] and in test [9] was 54.5 µM (active) in each case.
As for `Cc1ccc(C)c(O)c1`, the Potency result in [2], in [3], in [4], in [5], in [6] and in test [7] was “inactive” in each case. Besides, the Potency entry in test [8], in [16], in test [17], in [12], in test [13] and in test [9] was “inactive” each time. Besides, the Potency result in test [14], in [15] and in test [10] was “inactive” throughout.
With `CN(C)C`, the Potency result in test [1], in [2], in [3], in [4], in [5] and in [6] was “inactive” throughout. Besides, the Potency result in test [7], in test [8], in test [12], in test [13], in test [9] and in [14] was “inactive” throughout. For the same molecule, the Potency result in test [15] and in test [11] was “inactive” in each case.
`COC(=O)c1ccc(C)cc1`: the Potency entry in test [1], in [2], in test [3], in [5], in test [6] and in [7] was “inactive” throughout. In addition, the Potency result in test [8], in test [16], in [17], in test [13], in [9] and in test [14] was “inactive” throughout. The Potency entry in [10] and in [11] was “inactive” throughout.
